Laboratory results from PubChem BioAssay (NCI).
Compounds without any hit were thinned out: in the full panel of roughly 79,000, 15% have a hit. Values without a mark were called inactive. Calls of active or inactive are those of the source. Cut-off read from the data, not from the text of the source: active = growth inhibition above about 70%; inactive = the rest.

How the values were obtained:
[1] = NCI Yeast Anticancer Drug Screen. Data for the rad52 strain (AID 147);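 note: 0% = growth of vehicle-treated control cultures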; conditions: S. cerevisiae rad52 mutant growth inhibition, stronger effect = higher value
Outline: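 Growth of repair-deficient yeast cells was compared between compound-treated and vehicle-treated cultures to give percent inhibition.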

[2] = NCI Yeast Anticancer Drug Screen. Data for the wt1 strain (AID 149);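 note: 0% = growth of vehicle-treated wt1 cultures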; conditions: S. cerevisiae wt1 strain (SPY 50644) growth inhibition, stronger effect = higher value
Outline: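 Growth inhibition read against vehicle controls after compound exposure of the wt1 yeast strain.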

[3] = NCI Yeast Anticancer Drug Screen. Data for the rad50EPP+ strain (AID 151);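 note: 0% = growth of vehicle-treated control cultures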; conditions: S. cerevisiae rad50 mutant strain, stronger effect = higher value
Outline: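 Measured: growth inhibition of rad50EPP+ yeast. Reference: vehicle-treated controls. Screen uses strains with defined genetic alterations in DNA damage repair or cell cycle control.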

[4] = NCI Yeast Anticancer Drug Screen. Data for the mgt1 strain (AID 153); conditions: S. cerevisiae mgt1 mutant growth inhibition, stronger effect = higher value
Outline: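 Compounds were applied to mgt1 mutant yeast, and growth was then compared against vehicle-treated control cultures to give percent inhibition.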

[5] = NCI Yeast Anticancer Drug Screen. Data for the rad50 strain (AID 155);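 note: 0% = growth of vehicle-only cultures of the same strain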; conditions: S. cerevisiae rad50 strain growth inhibition, stronger effect = higher value
Outline: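 Readout: growth inhibition relative to vehicle-treated cultures. Compound exposure was carried out in a genetically defined yeast strain deficient in DNA damage repair.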

[6] = NCI Yeast Anticancer Drug Screen. Data for the mec2-1 strain (AID 157); conditions: S. cerevisiae mec2-1 strain, stronger effect = higher value
Outline: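 Compounds were applied to mec2-1 yeast cells. Their growth was then compared with that of vehicle-treated cultures to give growth inhibition.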

[7] = NCI Yeast Anticancer Drug Screen. Data for the rad14 strain (AID 159);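 note: 0% = growth of vehicle-treated control cultures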; conditions: S. cerevisiae rad14 strain growth inhibition, stronger effect = higher value
Outline: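 Growth inhibition vs vehicle controls; genetically altered yeast strain (DNA damage repair defect) treated with test compounds.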

[8] = NCI Yeast Anticancer Drug Screen. Data for the sgs1 mgt1 strain (AID 161);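 note: 0% = growth of cultures given vehicle only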; conditions: S. cerevisiae sgs1 mgt1 strain, stronger effect = higher value
Outline: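 Percent growth inhibition was derived by comparing compound-exposed mutant yeast with vehicle-exposed cultures. The strain carries alterations in DNA damage repair.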

[9] = NCI Yeast Anticancer Drug Screen. Data for the CLN2oe strain (AID 163);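 note: 0% = growth of vehicle-only control cultures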; conditions: S. cerevisiae CLN2oe strain, stronger effect = higher value
Outline: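 Cells of an engineered yeast line with disturbed cell-cycle regulation are treated with compound. Inhibition of growth is then calculated relative to the vehicle-treated reference.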

[10] = NCI Yeast Anticancer Drug Screen. Data for the bub3 strain (AID 167); conditions: S. cerevisiae bub3 mutant strain, stronger effect = higher value
Outline: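 Readout: yeast growth inhibition, expressed relative to vehicle-only wells. The test organism is a mutant strain from a panel with lesions in DNA repair or checkpoint genes.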

[11] = NCI Yeast Anticancer Drug Screen. Data for the wt2 strain (AID 169);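 note: 0% = growth of vehicle-treated yeast cultures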; conditions: S. cerevisiae wt2 strain growth inhibition, stronger effect = higher value
Outline: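 Growth of compound-treated yeast is measured and expressed as inhibition relative to vehicle-only controls.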

[12] = NCI Yeast Anticancer Drug Screen. Data for the mlh1 strain (AID 171);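 note: 0% = growth of vehicle-treated control cultures of the same strain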; conditions: S. cerevisiae mlh1 strain growth inhibition, stronger effect = higher value
Outline: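 Test agents were incubated with yeast bearing a defined DNA damage repair or cell cycle control alteration; values are growth inhibition normalised to vehicle-treated cultures.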

[13] = NCI Yeast Anticancer Drug Screen. Data for the sgs1 strain (AID 173);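 note: 0% = growth of vehicle-only control cultures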; conditions: S. cerevisiae sgs1 mutant, stronger effect = higher value
Outline: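 Strain with an altered DNA repair or cell cycle pathway exposed to compound. Growth then measured. Value = inhibition versus vehicle control.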

[14] = NCI Yeast Anticancer Drug Screen. Data for the mlh1 rad18 strain (AID 175); conditions: S. cerevisiae mlh1 rad18 strain growth inhibition, stronger effect = higher value
Outline: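 A repair-deficient yeast strain is exposed to test compound, and growth is scored relative to vehicle-treated controls.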

[15] = NCI Yeast Anticancer Drug Screen. Data for the rad18 strain (AID 177); conditions: S. cerevisiae rad18 mutant growth inhibition, stronger effect = higher value
Outline: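 DNA-repair-defective yeast; compound treatment; growth inhibition scored against vehicle.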

[16] = NCI Yeast Anticancer Drug Screen. Data for the cln2 rad14 strain (AID 165);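 note: 0% = growth equal to vehicle treated cultures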; conditions: S. cerevisiae cln2 rad14 strain, stronger effect = higher value
Outline: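 Strain: cln2 rad14 yeast, altered in cell cycle control and DNA damage repair. Read-out: growth inhibition vs vehicle.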

[17] = at 5.0 µM (retest, dose inferred, filed as 0.5)
[18] = at 50.0 µM (retest, dose inferred, filed as 5.0)

Compound: CNC(=O)OCc1c(COC(=O)NC)c2n(c1C)-c1ccc(OC)cc1CCC2
- growth inhibition ([1]; at 1.2 µM): -18%
- growth inhibition ([1]; at 3.7 µM): -24%
- growth inhibition ([1]; at 11.0 µM): -20%
- growth inhibition ([1]; at 33.0 µM): 96% (active)
- growth inhibition ([1]; at 100.0 µM): 99% (active)
- growth inhibition ([2]; at 1.2 µM): -45%
- growth inhibition ([2]; at 3.7 µM): -53%
- growth inhibition ([2]; at 11.0 µM): -57%
- growth inhibition ([2]; at 33.0 µM): 96% (active)
- growth inhibition ([2]; at 100.0 µM): 100% (active)
- growth inhibition ([3]; at 1.2 µM): -6%
- growth inhibition ([3]; at 3.7 µM): -7%
- growth inhibition ([3]; at 11.0 µM): -8%
- growth inhibition ([3]; at 33.0 µM): 6%
- growth inhibition ([3]; at 100.0 µM): 15%
- growth inhibition ([4]; at 1.2 µM): -32%
- growth inhibition ([4]; at 3.7 µM): -35%
- growth inhibition ([4]; at 11.0 µM): -34%
- growth inhibition ([4]; at 33.0 µM): 98% (active)
- growth inhibition ([4]; at 100.0 µM): 99% (active)
- growth inhibition ([5]; at 1.2 µM): -35%
- growth inhibition ([5]; at 3.7 µM): -38%
- growth inhibition [5, 17]: 25%
- growth inhibition ([5]; at 11.0 µM): -43%
- growth inhibition ([5]; at 33.0 µM): 95% (active)
- growth inhibition [5, 18]: 99% (active)
- growth inhibition ([5]; at 50.0 µM): 85.7% (active)
- growth inhibition ([5]; at 100.0 µM): 99% (active)
- growth inhibition ([6]; at 1.2 µM): -61%
- growth inhibition ([6]; at 3.7 µM): -29%
- growth inhibition [6, 17]: 2%
- growth inhibition ([6]; at 11.0 µM): -52%
- growth inhibition ([6]; at 33.0 µM): 95% (active)
- growth inhibition [6, 18]: 99% (active)
- growth inhibition ([6]; at 50.0 µM): 89.1% (active)
- growth inhibition ([6]; at 100.0 µM): 99% (active)
- growth inhibition ([7]; at 1.2 µM): -36%
- growth inhibition ([7]; at 3.7 µM): -16%
- growth inhibition ([7]; at 11.0 µM): -23%
- growth inhibition ([7]; at 33.0 µM): 98% (active)
- growth inhibition ([7]; at 100.0 µM): 100% (active)
- growth inhibition [8, 17]: 17%
- growth inhibition [8, 18]: 99% (active)
- growth inhibition ([8]; at 50.0 µM): 90% (active)
- growth inhibition ([9]; at 1.2 µM): -12%
- growth inhibition ([9]; at 3.7 µM): -16%
- growth inhibition ([9]; at 11.0 µM): -5%
- growth inhibition ([9]; at 33.0 µM): 87% (active)
- growth inhibition ([9]; at 100.0 µM): 100% (active)
- growth inhibition ([10]; at 1.2 µM): -16%
- growth inhibition ([10]; at 3.7 µM): -26%
- growth inhibition [10, 17]: 45%
- growth inhibition ([10]; at 11.0 µM): -30%
- growth inhibition ([10]; at 33.0 µM): 97% (active)
- growth inhibition [10, 18]: 100% (active)
- growth inhibition ([10]; at 50.0 µM): 87.2% (active)
- growth inhibition ([10]; at 100.0 µM): 99% (active)
- growth inhibition ([11]; at 1.2 µM): 8%
- growth inhibition ([11]; at 3.7 µM): 9%
- growth inhibition ([11]; at 11.0 µM): -7%
- growth inhibition ([11]; at 33.0 µM): 66%
- growth inhibition ([11]; at 100.0 µM): 98% (active)
- growth inhibition ([12]; at 1.2 µM): -42%
- growth inhibition ([12]; at 3.7 µM): -31%
- growth inhibition ([12]; at 11.0 µM): -47%
- growth inhibition ([12]; at 33.0 µM): 98% (active)
- growth inhibition ([12]; at 100.0 µM): 99% (active)
- growth inhibition ([13]; at 1.2 µM): -15%
- growth inhibition ([13]; at 3.7 µM): -15%
- growth inhibition ([13]; at 11.0 µM): -16%
- growth inhibition ([13]; at 33.0 µM): 95% (active)
- growth inhibition ([13]; at 100.0 µM): 99% (active)
- growth inhibition [14, 17]: 17%
- growth inhibition [14, 18]: 98% (active)
- growth inhibition ([14]; at 50.0 µM): 86.9% (active)
- growth inhibition ([15]; at 1.2 µM): -45%
- growth inhibition ([15]; at 3.7 µM): -43%
- growth inhibition ([15]; at 11.0 µM): -48%
- growth inhibition ([15]; at 33.0 µM): 96% (active)
- growth inhibition ([15]; at 100.0 µM): 98% (active)

Compound: C[C@@](O)(/C=C/[C@H]1CC=CC(=O)O1)[C@@H](C[C@@H](O)\C=C/C=C\C=C\CO)OP(=O)(O)O
- growth inhibition ([1]; at 1.2 µM): 26%
- growth inhibition ([1]; at 3.7 µM): 22%
- growth inhibition ([1]; at 11.0 µM): 37%
- growth inhibition ([1]; at 33.0 µM): 66%
- growth inhibition ([1]; at 100.0 µM): 90% (active)
- growth inhibition ([2]; at 1.2 µM): 18%
- growth inhibition ([2]; at 3.7 µM): 13%
- growth inhibition ([2]; at 11.0 µM): 15%
- growth inhibition ([2]; at 33.0 µM): 35%
- growth inhibition ([2]; at 100.0 µM): 81% (active)
- growth inhibition ([3]; at 1.2 µM): 18%
- growth inhibition ([3]; at 3.7 µM): 15%
- growth inhibition ([3]; at 11.0 µM): 17%
- growth inhibition ([3]; at 33.0 µM): 25%
- growth inhibition ([3]; at 100.0 µM): 33%
- growth inhibition ([4]; at 1.2 µM): 33%
- growth inhibition ([4]; at 3.7 µM): 28%
- growth inhibition ([4]; at 11.0 µM): 33%
- growth inhibition ([4]; at 33.0 µM): 51%
- growth inhibition ([4]; at 100.0 µM): 86% (active)
- growth inhibition ([5]; at 1.2 µM): 27%
- growth inhibition ([5]; at 3.7 µM): 30%
- growth inhibition [5, 17]: 1%
- growth inhibition ([5]; at 11.0 µM): 41%
- growth inhibition ([5]; at 33.0 µM): 62%
- growth inhibition [5, 18]: 53%
- growth inhibition ([5]; at 50.0 µM): 67.2%
- growth inhibition ([5]; at 100.0 µM): 92% (active)
- growth inhibition ([6]; at 1.2 µM): 9%
- growth inhibition ([6]; at 3.7 µM): 22%
- growth inhibition [6, 17]: -2%
- growth inhibition ([6]; at 11.0 µM): 25%
- growth inhibition ([6]; at 33.0 µM): 46%
- growth inhibition [6, 18]: 34%
- growth inhibition ([6]; at 50.0 µM): 50.6%
- growth inhibition ([6]; at 100.0 µM): 84% (active)
- growth inhibition ([7]; at 1.2 µM): 9%
- growth inhibition ([7]; at 3.7 µM): 13%
- growth inhibition ([7]; at 11.0 µM): 11%
- growth inhibition ([7]; at 33.0 µM): 50%
- growth inhibition ([7]; at 100.0 µM): 94% (active)
- growth inhibition [8, 17]: 17%
- growth inhibition [8, 18]: 60%
- growth inhibition ([8]; at 50.0 µM): 73% (active)
- growth inhibition [16, 17]: 5%
- growth inhibition [16, 18]: 17%
- growth inhibition ([16]; at 50.0 µM): 42.6%
- growth inhibition ([10]; at 1.2 µM): 29%
- growth inhibition ([10]; at 3.7 µM): 45%
- growth inhibition [10, 17]: 34%
- growth inhibition ([10]; at 11.0 µM): 63%
- growth inhibition ([10]; at 33.0 µM): 86% (active)
- growth inhibition [10, 18]: 91% (active)
- growth inhibition ([10]; at 50.0 µM): 86.1% (active)
- growth inhibition ([10]; at 100.0 µM): 93% (active)
- growth inhibition ([11]; at 1.2 µM): 4%
- growth inhibition ([11]; at 3.7 µM): 19%
- growth inhibition ([11]; at 11.0 µM): 20%
- growth inhibition ([11]; at 33.0 µM): 39%
- growth inhibition ([11]; at 100.0 µM): 88% (active)
- growth inhibition ([12]; at 1.2 µM): 21%
- growth inhibition ([12]; at 3.7 µM): 20%
- growth inhibition ([12]; at 11.0 µM): 34%
- growth inhibition ([12]; at 33.0 µM): 61%
- growth inhibition ([12]; at 100.0 µM): 88% (active)
- growth inhibition ([13]; at 1.2 µM): 33%
- growth inhibition ([13]; at 3.7 µM): 32%
- growth inhibition ([13]; at 11.0 µM): 42%
- growth inhibition ([13]; at 33.0 µM): 59%
- growth inhibition ([13]; at 100.0 µM): 90% (active)
- growth inhibition [14, 17]: -2%
- growth inhibition [14, 18]: 48%
- growth inhibition ([14]; at 50.0 µM): 19.3%
- growth inhibition ([15]; at 1.2 µM): 40%
- growth inhibition ([15]; at 3.7 µM): 34%
- growth inhibition ([15]; at 11.0 µM): 41%
- growth inhibition ([15]; at 33.0 µM): 54%
- growth inhibition ([15]; at 100.0 µM): 84% (active)
